Laboratory results reported in PubChem BioAssay AID720610 (Broad Institute, 2013).
Inconclusive results are not listed. The source made the active and inactive calls.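 Rule for the calls: active = compounds whose fitted half-maximal signal loss occurs at or below twice the top dose at every exposure time; inconclusive = exposure times disagree on the call; inactive = the rest.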

Test: cytotoxicity in HeLa cells, metabolic dye – Alamar Blue fluorescence, 8-48 h, dry powder, mechanism study for HRAS target identification, late-stage follow-up (AID 720610)

SMILES	outcome
CCC(=O)N(c1ccc(OC)c(Cl)c1)C(C(=O)NCCc1ccccc1)c1cccs1 (configuration not stated)	inactive
Cc1onc(C(=O)N2CCN(C(c3ccncc3)c3ccncc3)CC2)c1[N+](=O)[O-]	inactive
